The results in this text go back to PubChem BioAssay (NCATS).

In one assay the target is Catechol O-methyltransferase (Homo sapiens) (UniProt P21964). As to the kind of experiment: Confirmatory Screen for Target Class Profiling of Small Molecule Inhibitors of Methyltransferases (AID 1745852). On activity change, negative = inhibition: on the % scale 0 is the no-effect control and ±100 the full control effect. The note with it: MTase-Glo luminescence, SAH detection, recombinant enzyme; measured here: COMT max response; stronger effect = lower value.
Catechol O-methyltransferase (Homo sapiens), sequence (P21964 whole entry, looked up): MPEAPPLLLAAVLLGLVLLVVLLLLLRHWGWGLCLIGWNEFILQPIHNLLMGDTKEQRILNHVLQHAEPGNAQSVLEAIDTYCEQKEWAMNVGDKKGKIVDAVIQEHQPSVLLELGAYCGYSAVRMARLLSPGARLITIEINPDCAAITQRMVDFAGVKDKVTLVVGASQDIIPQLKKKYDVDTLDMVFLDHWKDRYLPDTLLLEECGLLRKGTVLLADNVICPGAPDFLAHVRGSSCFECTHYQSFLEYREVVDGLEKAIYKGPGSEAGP
Take `COC(=O)[C@@H](N)Cc1ccc(O)c(O)c1`: the activity worked out at 134%.

Consider `COc1cc(C(=O)OCCCN2CCCN(CCCOC(=O)c3cc(OC)c(OC)c(OC)c3)CC2)cc(OC)c1OC`, for which the activity was -6.42%.

For the compound `CN(C)[C@@H]1C(=O)C(C(N)=O)=C(O)[C@@]2(O)C(=O)C3=C(O)c4c(O)ccc(Cl)c4[C@@H](O)[C@H]3C[C@@H]12`, the activity is -43.5%.

For `CCc1cccc(N(C)C(N)=Nc2cccc3ccccc23)c1`, the activity is -0.0494%.

The next assay addresses Guanidinoacetate N-methyltransferase (Homo sapiens) (UniProt Q14353). The description is as above. The note with it: MTase-Glo luminescence, SAH detection, recombinant enzyme; at 57.3 µM (top of the series).
Take `COC(=O)[C@@H](N)Cc1ccc(O)c(O)c1`: the activity change, negative = inhibition is 1.23%.

Consider `COc1cc(C(=O)OCCCN2CCCN(CCCOC(=O)c3cc(OC)c(OC)c(OC)c3)CC2)cc(OC)c1OC`, for which the activity change, negative = inhibition was 9.88%.

With `CN(C)[C@@H]1C(=O)C(C(N)=O)=C(O)[C@@]2(O)C(=O)C3=C(O)c4c(O)ccc(Cl)c4[C@@H](O)[C@H]3C[C@@H]12`, the activity change, negative = inhibition was determined as 8.05%.

On to `CCc1cccc(N(C)C(N)=Nc2cccc3ccccc23)c1`, for which the activity change, negative = inhibition turned out to be 4.76%.
